This is a sample that favours compounds with a hit; in the whole collection about 11% have one here.
BAZ2B inh – inhibitors of human BAZ2B bromodomain | actives 4.4% (n = 360,000) | AlphaScreen BAZ2B-H3K14Ac peptide displacement | Potency, µM (doses to about 114 µM), actives largely listed as inhibitors | Q9UIF8; further: nearly all actives have a fitted effect of over 60% in size
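BAZ2B (50 nM) with biotin-H3(5-23)K14Ac peptide (50 nM) in PBS pH 7.4, 0.01% Tween-20, preformed 30 min, then compound 30 min at room temperature; top concentration 110uM. AlphaScreen streptavidin donor/nickel chelate acceptor beads (10 ug/mL final), 20 min dark, signal read.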
PI5P4K alpha inh – inhibitors of human PI5P4K alpha. P48426. PI5P4Kalpha enzyme, ADP-Glo luminescence, 60 min; stronger effect = lower value. max response, %. actives 1.2% (n = 330,000). AID 652105; active means max response of -50% or lower; inconclusive means between -30% and -50%; inactive means -30% or higher; further: value at the top dose of about 77 µM
Target sequence (P48426 whole entry, looked up): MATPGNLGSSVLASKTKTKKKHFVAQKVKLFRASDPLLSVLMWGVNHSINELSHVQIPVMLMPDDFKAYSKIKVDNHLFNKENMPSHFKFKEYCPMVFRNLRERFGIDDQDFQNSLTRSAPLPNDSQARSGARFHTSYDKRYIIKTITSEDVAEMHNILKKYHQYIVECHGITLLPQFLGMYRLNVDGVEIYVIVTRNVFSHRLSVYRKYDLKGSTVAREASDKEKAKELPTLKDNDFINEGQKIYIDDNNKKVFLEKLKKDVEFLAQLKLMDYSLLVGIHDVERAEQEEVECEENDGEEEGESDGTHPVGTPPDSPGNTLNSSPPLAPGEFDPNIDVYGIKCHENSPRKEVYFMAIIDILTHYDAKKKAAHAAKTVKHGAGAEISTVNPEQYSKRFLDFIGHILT
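Quantitative HTS of the MLSMR library against PI5P4Kalpha with substrate. ATP added last at 5 microM final; room temperature, 60 minutes. Remaining ATP depleted, ADP converted and read as luminescence.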
JMJD2A Tudor – JMJD2A Tudor domain (human) inhibition; O75164; AlphaScreen JMJD2A-Tudor / H3K4me3 peptide binding; Potency, µM (highest dose often 114 µM), usual class: inhibitors; actives 4.4% (n = 390,000); further: nearly all actives have a fitted effect of over 50% in size
HP1b binding inh – inhibitors of HP1-beta chromodomain binding to methylated histone tails | AlphaScreen HP1-beta / biotin-H3K9me3 peptide binding | Potency, µM (doses to about 114 µM), most hits filed as inhibitors | actives 0.56% (n = 390,000); further: nearly all actives have a fitted effect of over 70% in size
Target sequence (P83916 whole entry, looked up): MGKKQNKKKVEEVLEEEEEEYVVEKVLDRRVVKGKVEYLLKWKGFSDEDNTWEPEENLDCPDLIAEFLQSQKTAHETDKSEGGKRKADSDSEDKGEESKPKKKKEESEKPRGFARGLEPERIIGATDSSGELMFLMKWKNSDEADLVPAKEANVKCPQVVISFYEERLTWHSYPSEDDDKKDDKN
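Compound inhibition of the preformed complex between 50 nM HP1-beta and 50 nM biotinylated H3K9me3 peptide was read by AlphaScreen. Buffer was PBS pH 7.4 with 0.01% Tween-20. Incubations ran 30 min at room temperature, with 10 ug/mL donor/acceptor beads.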
G9a block – G9a (human) methyltransferase inhibition. Q96KQ7. G9a H3K9 monomethylation, AlphaScreen, 2 h. actives 8.8% (n = 350,000). Potency, µM (highest dose often 102 µM), usual class: inhibitors; further: nearly all actives have a fitted effect of over 75% in size
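Signal arises when biotinylated H3K9 peptide, once monomethylated, bridges streptavidin donor and antibody-captured acceptor beads. Enzyme at 20 nM was preincubated 15 min with test compounds; peptide 500 nM and SAM 20 uM then reacted for 2 h.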
L3MBTL1 inh – blocks human L3MBTL1 | actives 0.66% (n = 230,000) | AID 485360 | Potency, µM (highest dose often 57.1 µM), most hits filed as inhibitors | Q9Y468 | AlphaScreen L3MBTL1–H3K9me1 peptide binding; further: nearly all actives have a fitted effect of over 60% in size
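AlphaScreen proximity signal between nickel-chelate acceptor and streptavidin donor beads (final 10 ug/mL) reports binding of 50 nM L3MBTL1 to 75 nM biotin-H3 K9me1 peptide; complex incubated with compounds 30 min at room temperature; cefsulodin titration as control.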
A number is an active result; 0 = inactive; ? = inconclusive; - = no result given; ! = not active in a repeat; [ ] = remark or other dose. Unless noted, the call rests on the fitted dose curve; in most records, active means well fitted inhibition curve with a large enough effect; inconclusive means small, poorly fitted or top-dose-only effect; inactive means no such curve, though single readings can be large or run the other way.

SMILES	BAZ2B inh	PI5P4K alpha inh	JMJD2A Tudor	HP1b binding inh	G9a block	L3MBTL1 inh
Cc1ccc(NC(=O)CSc2nc3nc(C)c(Cc4ccccc4)c(C)n3n2)cc1	0	-	0	0	0	-
CC(=O)OC1CC2C(C)(C)CCC(=O)[C@@]2(C)C2CC[C@@]3(C)C(c4ccoc4)OC(=O)C4OC43[C@]12C (some centres undefined)	-	-	-	-	0[2.33 µM]	-
CCOC(=O)C1CCC(CN(Cc2cccc(Br)c2)S(=O)(=O)c2ccc(C)cc2)CC1 (centres undefined)	0	-	0	0	0	-
Oc1ccc(-c2cn3ccccc3n2)cc1	0	0	0	0	?	0
Cc1cccn2c(=O)c(C(=O)NCCc3ccccc3)c(O)nc12	0	-	0	0	0	-
O=C(Cn1c(SCc2ccc(F)cc2)nc2cccnc21)Nc1ccccc1F	0	-	0	0	0	-
CS(=O)(=O)Nc1cccc(-c2cncnc2Nc2ccc(F)cc2)c1	-	-	-	-	0[0.501 µM]	-
CN(C)c1nc(N/N=C/c2ccccc2O)nc(Nc2ccc(F)cc2)n1	?	0	0	0	0	-
CCCc1nnc2n1N=C(c1ccc([N+](=O)[O-])cc1)CS2	0	0	0	0	70.8µM	0
COc1ccc(NC(=O)CSc2nnc(NC(=O)c3ccccc3C(=O)O)s2)cc1	0	0	50µM	0	?	0
O=C(C#Cc1ccccc1)c1ccc([N+](=O)[O-])cc1	?	0	0	0	10µM	-
O=C(CSc1oc(-c2ccco2)nc1S(=O)(=O)c1ccc(Br)cc1)c1ccc(Cl)cc1	0	-	0	0	?	-
COc1ccc(CCNC(=O)C(C)n2c(=O)cc(-c3ccccc3)c3c(C)nn(C)c32)cc1OC (centres undefined)	0	-	0	?	0	-
Cc1cc(S(=O)(=O)N2CCOCC2)ccc1F	0	0	79.4µM	?	0	0
O=C(CCN1C(=O)/C(=C\c2cccs2)SC1=S)Nc1ccc(C(=O)O)cc1	0	0	?	0	?	-
COc1ccc(NC(=S)NCCc2ccc(S(N)(=O)=O)cc2)c(OC)c1	0	0	0[11.4 µM]	0	35.5µM	-
Cc1ccc(CNC(=O)c2c(C)oc3nc(C)nc(N4CCOCC4)c23)cc1	0	-	0	0	0	-
Cc1ccc(-c2nc3cnccn3c2Nc2ccc3c(c2)OCO3)o1	50.1µM	0	?	0	31.6µM	0
COc1ccc(S(=O)(=O)NCC(c2ccco2)N2CCN(c3ccccc3F)CC2)cc1OC (centres undefined)	?	-	0	0	0	-
COc1c[nH]n(C2CCCCC2)c(=O)c1=O	?	-	20µM	0	22µM	0
O=C(CSc1ncn[nH]1)c1ccc(OC(F)F)cc1	0	0	0	0	25µM	-
CCOc1ccc(C(CC(=O)Nc2cc(C)c(Cl)cc2OC)N2Cc3ccccc3C2=O)cc1OC (centres undefined)	?	-	0	0	?	-
COc1cc(CN2CCN(C(=O)CC(C)C)CC2)cc(OC)c1OC	28.2µM	0	6.31µM	?	?	0
CCC(=O)N1CCc2cc(S(=O)(=O)NCCC(=O)Nc3cc(C)ccc3OC)ccc21	-	-	0	0	0	-
Fc1ccc(SCCc2ccncc2)cc1	22µM!	0	0	0	50µM!	0
SMILES	BAZ2B inh	PI5P4K alpha inh	JMJD2A Tudor	HP1b binding inh	G9a block	L3MBTL1 inh
O=C(Cc1ccccc1Cl)NC1(O)C(=O)c2ccccc2C1=O	0	0	0	0	56µM	0
COc1ccccc1NC(=O)Nc1nc(CC(=O)Nc2cccc(F)c2)cs1	0	0	0	0	39.8µM	0
CCN(CC)S(=O)(=O)c1ccc(N2CCOCC2)c(NC(=O)CNCCc2ccccc2)c1	50.1µM	0	39.8µM	0	11.2µM	0
O=C(CSc1ccc([N+](=O)[O-])cn1)Nc1ccc2[nH]c(=O)[nH]c2c1	0	0	0	0	32µM	-
O=C(Nc1cccs1)NC1CCCC1	0	0	0	0	31.6µM	-
CCOC(=O)C1CCN(c2cc(C)nc3c(-c4ccccc4OC)c(C)nn23)CC1	0	-	0	0	0	-
O=C(CN1C(=O)C2C3C=CC(C3)C2C1=O)OCC(=O)c1ccc([N+](=O)[O-])cc1 (centres undefined)	0	0	0	0	40µM	-
Cc1cc(Br)c(S(=O)(=O)NCc2ccncc2)cc1C	0	0	0	0	?	-
COc1ccc(NC(=O)Cn2c(=O)n(Cc3ccco3)c(=O)c3sc4ccccc4c32)cc1OC	0	-	0	0	0	-
CC1CCc2sc(C(=O)N(C)CC(=O)Nc3ccc(N4CCOCC4)cc3)cc2C1 (centres undefined)	?	0	?	0	35µM	-
Nc1c(/C=C2\C=Nc3ccccc32)c(=O)nc2sc(CC(=O)N3CCOCC3)nn12	0	-52.8	0	0	0	-
CC1(C)CN(c2ccccc2)N(C(=O)c2ccc(F)cc2)C1=O	0	-	0	0	0	0
COc1ccc(NC(=S)NC23CN4CN(CN(C4)C2)C3)c(OC)c1	0	0	0	0	?	-
O=C1CC(C(=O)Nc2cccc(Cl)c2)n2ncnc2N1 (centres undefined)	0	0	0	0	0	0
COc1ccc2c(c1)N(C[C@@H](C)CN(C)C)c1ccccc1S2	-	-	-	-	7.9µM	-
COc1ccc(/C=C/C(=O)c2cc(Br)ccc2O)cc1OC	?	0	0	0	25µM	0
CCC(=O)Nc1ccc(S(=O)(=O)NCc2cccn2Cc2cccc(C)c2)cc1	?	-	?	0	0	-
COc1cccc(/C=N/NC(=O)c2[nH]nc3c2CCc2ccccc2-3)c1	0	0	0	0	0	0
CCn1c(-c2csc(-c3ccccc3)n2)n[nH]c1=S	0	0	0	0	1.4µM	-
CCOc1ccccc1NC(=O)Cn1c(=O)n(CC(=O)NCc2ccccc2Cl)c(=O)c2sccc21	0	-	0	0	0	-
O=[N+]([O-])C(=C1Nc2ccccc2N1)/C(Cl)=C(/Cl)Br	?	?	17.8µM	?	7.94µM	0
CCC(=NNC(=O)c1ccc2c(c1)nc(C)n2CC)c1cc(F)ccc1O	-	0	0	0	-	0
Cc1ccc(/C(O)=C2\C(=O)C(=O)N(c3cc(C)on3)C2c2cccc(Cl)c2)cc1 (centres undefined)	0	0	0	0	45µM	0
COc1ccc(CNC(=O)c2ccc(Cn3c(=O)c4cccn4c4cccnc43)cc2)c(OC)c1	0	-	0	0	0	-
O=C(CSc1nc2ccccc2[nH]1)NC1CCCC1	79.4µM	0	0	0	50.1µM	?
COC(=O)C1CC23C=CCN4CCC5(c6ccccc6NC15C2C)C43 (centres undefined)	0	0	?	0	40µM	-
COc1cccc(-n2c(C)nc3c(cnn3-c3ccc(C)c(C)c3)c2=O)c1	-	-	0	0	0	-
